# Screens (PubChem)
# IEC-6 tox-1 – counter-screen for KLF5 inhibitors: cytotoxicity in IEC-6 cells | IEC-6 cytotoxicity, luminescence viability | inhibition, % at 5 µM | actives 0.78% (n = 290,000); in the data active = inhibition above about 22%;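 note: 0% = plate median of test compound wells and 100% = cytotoxic reference compound wells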
# Ba/F3 V617F tox – reduce viability of Ba/F3 cells dependent on JAK2V617F; actives 1.1% (n = 220,000); AID 1446; inhibition, % at 5.6 µM; Ba/F3 EpoR-JAK2V617F viability, ATP luminescence;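 active = inhibition above the campaign mean plus 3 SD over all tested compounds, cut at about 24% in these data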;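 note: cytokine-independent growth of Ba/F3 cells driven by EpoR plus mutant JAK2; 0% = DMSO-treated cells and 100% = JAK inhibitor I control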
# KLF5 inhibitor – kruppel-like factor 5 inhibition; DLD-1 KLF5 promoter-luciferase reporter, luminescence; inhibition, % at 5 µM; actives 0.23% (n = 290,000); AID 1700;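 active = inhibition above a per-plate limit of that plate's mean compound inhibition plus 3 SD, cut at about 60% in these data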;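 note: 0% = DMSO wells and 100% = LY294002 at 200 µM; higher means less KLF5 promoter-driven luciferase light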
# APP transl inh – APP translation inhibition. actives 0.82% (n = 190,000). AID 1285. inhibition, % at 2 µM. SH-SY5Y APP 5'UTR-luciferase reporter, luminescence;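 active = inhibition above a set limit, derived from the sample mean plus 3 SD, cut at about 45% in these data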
# BaF3 tox – reduces parental Ba/F3 cell viability, JAK2V617F counter-screen; inhibition, % at 5.6 µM; CellTiter-Glo ATP luminescence; actives 1.1% (n = 220,000);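 active = inhibition above a per-campaign cutoff, the mean inhibition of all tested compounds plus 3 SD, cut at about 27% in these data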;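 note: 0% = DMSO wells and 100% = JAK Inhibitor I control wells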
# KLF5 inh confirm – confirmation of KLF5 inhibitors. AID 1834. actives 79% (n = 610). shares compounds with KLF5 inhibitor. DLD-1 KLF5 promoter firefly luciferase reporter, luminescence. inhibition, % at 4 µM;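 active = inhibition above a set limit taken from the earlier primary screen, cut at about 63% in these data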;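 note: 0% = DMSO wells and 100% = LY294002 at 200 µM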
# IEC-6 tox-2 – kills rat IEC-6 cells in KLF5 counter-screen; shares compounds with KLF5 inhibitor; IEC-6 rat intestinal cells, viability luminescence; inhibition, % at 4 µM; actives 56% (n = 610); in the data active = inhibition above about 23%;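 note: cells exposed to compounds for 48 hours before viability read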
# Starred values were filed as active, the others as inactive; . = no result given. Only some compounds are listed: those with a hit (about 1.9% of all), similar ones and a draw of the others.
SMILES,IEC-6 tox-1,Ba/F3 V617F tox,KLF5 inhibitor,APP transl inh,BaF3 tox,KLF5 inh confirm,IEC-6 tox-2
Nc1ccc(-c2nc3ccc(C(=O)O)cc3s2)cc1,-3,-1,109*,67*,0,105*,-7
COC(=O)[C@H](Cc1ccccc1)[C@@H](C)OS(N)(=O)=O,-10,.,-8,.,.,.,.
CC(=O)C1=C(O)CC(c2ccccc2)CC1=NCCc1c(C)[nH]c2ccc(C)cc12 (centres undefined),3,1,-9,-10,6,.,.
Cc1ccccc1COC(=O)c1cc([N+](=O)[O-])ccc1N1CCOCC1,0,.,-1,.,.,.,.
CC1CCN(c2ccc(-c3cccc(NC(=O)C(F)(F)F)c3)nn2)CC1,14,.,84*,.,.,88*,23*
COc1cc2cc(C(c3nnnn3C3CCCC3)N3CCCCCC3)c(=O)[nH]c2cc1OC (centres undefined),4,-2,-3,9,2,.,.
Cc1cc(NC(=O)Nc2ccc(F)cc2F)n(C)n1,0,3,-16,6,11,.,.
O=C(Nc1cccc(-c2ccc(N3CCCCC3)nn2)c1)C(F)(F)F,11,.,76*,.,.,51,14
COc1ccc(C(=O)NNC(=O)c2ccccn2)cc1,24*,12,77*,-125,11,-127,1
CCn1c(SCC(=O)Nc2ccccc2F)nnc1-c1ccoc1C,-2,.,-8,.,.,.,.
Cc1ccc(-c2nc3ccc(Cl)cc3n2OC(C)C(=O)O)cc1 (centres undefined),4,9,66*,-116,13,-17,9
Cc1nc2c(C)[n+](CC(=O)c3ccccc3)ccc2n1C,-8,12,6,.,25,.,.
O=[N+]([O-])c1ccc2[nH]nc(-c3ccccc3)c2c1,-2,-2,-21,-21,8,.,.
O=C1CC(=O)N(CCNc2ncc(C(F)(F)F)cc2Cl)C(=O)N1,-2,0,-11,-9,1,.,.
Cc1nc2ccccn2c1-c1csc(Nc2cccc(O)c2)n1,5,80*,74*,89*,78*,68*,4
COc1cc(C(=O)NCC(c2cccnc2)N2CCN(c3ccccc3)CC2)cc(OC)c1OC (centres undefined),4,1,-22,-2,5,.,.
CCOc1ccc(-c2ccc(SC)nn2)cc1,10,10,78*,-77,12,60,14
Cc1ccc(NC(=O)n2ncc3c(C)cccc32)cc1F,6,.,83*,.,.,85*,5
COc1ccc(Cl)cc1NC(=O)CN(C)CC(=O)Nc1ccccc1N1CCOCC1,77*,83*,66*,83*,76*,77*,57*
O=C(NCCCn1cccn1)C1CCC(=O)N(Cc2ccccc2F)C1 (centres undefined),4,.,-17,.,.,.,.
CC1(C)Cc2nc3sc4c(SCC(=O)O)ncnc4c3cc2CO1,-3,0,27,.,-1,.,.
O=C(CSCC(=O)Nc1ccccc1)N/N=C/c1c(O)ccc2ccccc12,-2,2,68*,66*,3,79*,0
CCCCOCCCNC(=O)/C=C/c1ccccc1Cl,-2,2,-17,-4,3,.,.
Cc1nn(-c2ccccc2)c(C)c1/C=N/NC(=O)c1cc(-c2cccs2)[nH]n1,72*,71*,82*,93*,73*,77*,69*
Cc1ccc(C(=O)Nc2ccc3c(c2)OCCO3)c(Cl)c1,3,.,78*,.,.,38,6
SMILES,IEC-6 tox-1,Ba/F3 V617F tox,KLF5 inhibitor,APP transl inh,BaF3 tox,KLF5 inh confirm,IEC-6 tox-2
C=CCn1c(=O)c2ccccc2n2c(SCC(=O)NCCc3ccccc3)nnc12,2,5,-6,-13,9,.,.
CCOc1ccccc1NC(=O)c1ccc(C(=O)Nc2ccccc2OCC)nc1,-4,.,5,.,.,.,.
Cc1ccc2nc(SCC(=O)NCc3ccc(F)cc3)[nH]c2c1,6,.,-14,.,.,.,.
O=C(N/N=C/c1c(O)ccc2ccccc12)c1ccc(Br)o1,12,.,68*,.,.,86*,8
Cc1ccc(NC(=O)C[n+]2cc(-c3ccccc3)n3c2CCC3)cc1,-4,-1,0,.,-2,.,.
COc1cc(C2C(C#N)=C(C)NC3=C2C(=O)c2ccccc23)cc(OC)c1OC (centres undefined),94*,88*,78*,4,74*,43,45*
CCOC(=O)Cn1nc(C)c([N+](=O)[O-])c1C,-6,-2,-46,-6,8,.,.
